# Measurements from PubChem BioAssay.
# Several values for one entry are separate records, joined by “and”; a condition that tells them apart may be missing. Equal values may be shown once. Inconclusive results are not listed. Activity calls are given as the source filed them.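 Rule for the calls, unless noted: active = compounds whose cell count with miR-34 switched on is under 0.7 times the count with it off; inactive = the rest.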
# Experiments:
# [1] = Wnt pathway potentiators raising nuclear beta-catenin – imaging, WNT3A-conditioned medium, mouse C2C12, NPC library, primary screen (AID 1117326; in the data active = nuclear beta-catenin stimulation mostly above about 4.2%, no sharp cut-off; inactive = mostly below about 10%; note: reference of the scale not given here); conditions: stronger effect = higher value
# [2] = stimulators of insulin release from INS-1E, primary screen, cell-based, 5 mM glucose, NPC library (AID 1117329;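 active = compound raises insulin release from rat beta cells at 5 mM glucose, no numeric limit stated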; note: reference of the scale not given here); conditions: rat INS-1E insulin secretion, at 10 µM, stronger effect = higher value
# [3] = growth inhibition of GSK3B-pretreated HCT116 cells – cell-based, CellTiter-Glo, 0.2 to 20 µM (AID 1117336;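 active = compounds lowering colon cancer cell viability after pretreatment blocking the GSK3B kinase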); conditions: HCT116 viability after GSK3B inhibitor, at 20 µM, stronger effect = higher value
# [4] = inhibition of endothelial tube formation, primary screen, imaging, VEGF stimulated, CD31 staining, tube area, NPC library (AID 1117340;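 active = compound that reduces growth-factor-driven endothelial tube area in a mixed cell culture, no cutoff stated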); conditions: VEGF-stimulated ADSC/ECFC co-culture, at 10 µM, stronger effect = higher value
# [5] = GLP1 release stimulators, primary, NCI-H716, NPC library (AID 1117341;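 active = compound raises GLP1 secretion from the human gut endocrine cells, with no numeric limit stated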; note: reference of the scale not given here); conditions: NCI-H716 cells, at 10 µM, stronger effect = higher value
# [6] = HCT116 colon cancer cell growth inhibition, primary screen, CellTiter-Glo luminescence, NPC library (AID 1117342;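 active = compounds that lower survival of HCT116 colon cancer cells in the luminescence readout, no numeric limit stated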); conditions: at 20 µM (top of the series)
# [7] = reduced SW480 viability measured with CellTiter-Glo, NPC library, primary (AID 1117343;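 active = compounds that lower viability of the colon cancer cells in the luminescence readout, with no numeric limit stated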); conditions: CellTiter-Glo luminescence; at 20 µM (top of the series) unless noted
# [8] = NPC library primary testing for decreased DLD-1 cell viability via CellTiter-Glo (AID 1117346;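 active = compounds that lower survival of DLD-1 colon cancer cells in the luminescence readout, no cutoff given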); conditions: DLD-1 viability, CellTiter-Glo luminescence; at 20 µM (top of the series)
# [9] = system: Aerobactin synthetase IucA (Klebsiella pneumoniae); assay: inhibition of K. pneumoniae IucA enzyme – biochemical, Tocris library, absorbance (AID 1345561; call rule not given here;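 note: 100% = enzyme without compound and 0% = no enzyme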); conditions: purified IucA enzyme assay, absorbance (OD) read-out; stronger effect = lower value;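 tested at 8 µM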
# [10] = viability loss with induced miR-34 in A549 – imaging, A549 dox-inducible miR-34, nuclei and caspase counts, primary screen (AID 1347080); conditions: A549 miR-34 inducible, Hoechst nuclei count, 48 h
# [11] = galactose survival enhancers in mitochondrial complex I cybrids – cell-based, galactose medium, ATP luminescence, primary screen (AID 1645843;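 active = z-score of at least 1.8 in each of two replicates, scored against plate mean and spread of sample wells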;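 note: positive z means more ATP and so rescue of galactose-driven cybrid death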); conditions: complex I mutant cybrid cells, 72 h, stronger effect = higher value
# [12] = P. berghei load reduction in hepatocytes – cell-based, HepG2, luciferase luminescence, HepG2 viability, primary screen (AID 624349; in the data active = parasite load remaining mostly below about 12%, no sharp cut-off; inactive = mostly above about 10%;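 note: 100% = mean of DMSO negative control wells on the same plate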); conditions: P. berghei liver stage in HepG2, luciferase luminescence, concentration not given here; parasite load remaining: stronger effect = lower value; viability: measured here: HepG2 viability without parasites
# [13] = viability loss in pontine glioma line – cell-based, SU-DIPG-XVII, MIPE5.0, CellTiter-Glo, qHTS, dose response (AID 1347060; cut-off not given, nearly all actives have AC50 up to about 26 µM;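 for AC50: cells exposed to compound for 48 hours before viability readout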); conditions: CellTiter-Glo ATP luminescence
# [14] = viability loss in pontine glioma line – cell-based, SU-DIPG-XIII, MIPE4.0, CellTiter-Glo, qHTS, dose response (AID 1347061; cut-off not given, nearly all actives have AC50 up to about 37 µM;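 note: cells exposed to compound for 48 hours before readout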); conditions: CellTiter-Glo ATP luminescence
# [15] = viability loss in pontine glioma line – cell-based, JHH-DIPG-1, MIPE4.0, CellTiter-Glo, qHTS, dose response (AID 1347062; cut-off not given, nearly all actives have AC50 up to about 27 µM); conditions: JHH-DIPG-1 viability, CellTiter-Glo ATP luminescence
# [16] = growth inhibition of DIPG cells – cell-based, MIPE5.0 library, qHTS (AID 1347068; cut-off not given, nearly all actives have IC50 up to about 30 µM;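 for IC50: cells exposed to compound for 48 hours before viability readout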); conditions: SU-DIPG-XXV viability
# [17] = MELAS cybrid and Rieske KO viability enhancers – cell-based, MELAS cybrids, Rieske KO mouse fibroblasts, CellTiter-Glo, primary screen (AID 1508586;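 active = mean z-score across replicates of 1.96 or higher in either the MELAS or the Rieske mutant cell line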;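 note: z relative to plate mean and SD of compound and empty wells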); conditions: low glucose
# [18] = stronger effect = lower value, cell number ratio, induced over uninduced
# [19] = measured here: relative caspase fold change +Dox/-Dox
# [20] = measured here: total cells with miR-34 induction, stronger effect = lower value
# [21] = measured here: total cells without miR-34 induction
# [22] = MELAS cybrid survival, CellTiter-Glo 48 h, stronger effect = higher value
# [23] = Rieske KO mouse fibroblast survival, CellTiter-Glo 72 h
structure (smiles),measurement,setting,value
CC[N+](CC)(CCNC(=O)C(=O)NCC[N+](CC)(CC)Cc1ccccc1Cl)Cc1ccccc1Cl,nuclear beta-catenin stimulation,[1]; at 10 µM,0.3% (inactive)
same,nuclear beta-catenin stimulation,"[1]; stimulation, at 2 µM",3.3%
same,insulin secretion stimulation,[2],0.9% (inactive)
same,viability decrease,[3],-14.5% (inactive)
same,tube area decrease,[4],-8.9% (inactive)
same,GLP1 secretion stimulation,[5],2.4% (inactive)
same,inhibition of viability,[6],2.83% (inactive)
same,viability decrease (inhibition),[7],6.4% (inactive)
same,viability decrease (inhibition),[8],-9.9% (inactive)
same,remaining activity,[9],122% (inactive)
same,fold change,[10]; [18],0.939 (inactive)
same,fold change,[10]; [19],1.05
same,cell count,[10]; [20],8990
same,cell count,[10]; [21],9570
same,z-score,[11],0.25 (inactive)
COC(=O)C1=C(C)NC(C)=C(C(=O)OCCCN2CCC(c3ccccc3)(c3ccccc3)CC2)C1c1cccc([N+](=O)[O-])c1 (centres undefined),parasite load remaining,[12],29% (inactive)
same,viability,[12],90.5%
same,nuclear beta-catenin stimulation,[1]; at 10 µM,-0.8% (inactive)
same,nuclear beta-catenin stimulation,"[1]; stimulation, at 2 µM",9.4%
same,insulin secretion stimulation,[2],-1.1% (inactive)
same,viability decrease,[3],110% (active)
same,tube area decrease,[4],109% (active)
same,GLP1 secretion stimulation,[5],-3.2% (inactive)
same,inhibition of viability,[6],112% (active)
same,viability decrease (inhibition),[7],134% (active)
same,viability decrease (inhibition),[8],101% (active)
same,AC50,[13],10.5 µM (active)
same,outcome,[14],inactive
same,outcome,[15],inactive
same,IC50,[16],7.42 µM (active)
same,fold change,[10]; [18],1.31 (inactive) and 0.96 (inactive)
same,fold change,[10]; [19],0.733 and 0.821
same,cell count,[10]; [20],498 and 6520
same,cell count,[10]; [21],380 and 6800
same,z-score,[17]; [22],-1.1 (inactive)
same,z-score,[17]; [23],-0.158
same,z-score,[11],-2.25 (inactive)
CCOC(=O)[C@H](CCc1ccccc1)N[C@@H](C)C(=O)N1Cc2cc(OC)c(OC)cc2C[C@H]1C(=O)O,nuclear beta-catenin stimulation,[1]; at 10 µM,-0.5% (inactive)
same,nuclear beta-catenin stimulation,"[1]; stimulation, at 2 µM",1.6%
same,insulin secretion stimulation,[2],0.3% (inactive)
same,viability decrease,[3],-1.4% (inactive)
same,tube area decrease,[4],78.4% (active)
same,GLP1 secretion stimulation,[5],0.3% (inactive)
same,inhibition of viability,[6],6.7% (inactive)
same,viability decrease (inhibition),[7],-2.3% (inactive)
same,viability decrease (inhibition),[8],3.7% (inactive)
same,remaining activity,[9],110% (inactive)
same,fold change,[10]; [18],0.937 (inactive)
same,fold change,[10]; [19],1.79
same,cell count,[10]; [20],7700
same,cell count,[10]; [21],8220
same,z-score,[11],-0.04 (inactive)
CCN[C@H]1C[C@H](C)S(=O)(=O)c2sc(S(N)(=O)=O)cc21,parasite load remaining,[12],70.8% (inactive) and 54% (inactive)
same,viability,[12],73% and 119%
same,nuclear beta-catenin stimulation,[1]; at 10 µM,0.6% (inactive)
same,nuclear beta-catenin stimulation,"[1]; stimulation, at 2 µM",1.7%
same,insulin secretion stimulation,[2],2.65% (inactive)
same,viability decrease,[3],10.3% (inactive)
same,tube area decrease,[4],-2.8% (inactive)
same,GLP1 secretion stimulation,[5],2.1% (inactive)
same,inhibition of viability,[6],4.1% (inactive)
same,viability decrease (inhibition),[7],-12.1% (inactive)
same,viability decrease (inhibition),[8],3.2% (inactive)
same,outcome,[13],inactive
same,outcome,[14],inactive
same,outcome,[15],inactive
same,outcome,[16],inactive
same,fold change,[10]; [18],0.888 (inactive) and 0.89 (inactive)
same,fold change,[10]; [19],0.692 and 0.631
same,cell count,[10]; [20],8830 and 9540
same,cell count,[10]; [21],9940 and 10700
same,z-score,[17]; [22],-0.0417 (inactive) and -1.04 (inactive)
same,z-score,[17]; [23],-0.635 and -0.666
same,z-score,[11],0.255 (inactive)
